KDM4E inh: JMJD2E (human) inhibition; B2RXH2; Potency, µM (doses to about 57.1 µM), for the others: at the top dose activity change, negative = inhibition, actives largely listed as inhibitors; 230,000 compounds, 1.6% hits; JMJD2E catalytic domain, FDH-coupled NADH fluorescence (FDH is formaldehyde dehydrogenase); AID 2147; active = well fitted inhibition curve with a large enough effect, not every such curve was filed as active; inconclusive = small, poorly fitted or top-dose-only effect, or another doubt; inactive = no such curve, though single readings can be large or run the other way;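 note: potency is the fitted concentration of half-maximal effect; 0% = wells with enzyme and -100% = buffer wells without enzyme; nearly all actives have a fitted effect of over 50% in size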
Target sequence (B2RXH2 1-337 limits assumed): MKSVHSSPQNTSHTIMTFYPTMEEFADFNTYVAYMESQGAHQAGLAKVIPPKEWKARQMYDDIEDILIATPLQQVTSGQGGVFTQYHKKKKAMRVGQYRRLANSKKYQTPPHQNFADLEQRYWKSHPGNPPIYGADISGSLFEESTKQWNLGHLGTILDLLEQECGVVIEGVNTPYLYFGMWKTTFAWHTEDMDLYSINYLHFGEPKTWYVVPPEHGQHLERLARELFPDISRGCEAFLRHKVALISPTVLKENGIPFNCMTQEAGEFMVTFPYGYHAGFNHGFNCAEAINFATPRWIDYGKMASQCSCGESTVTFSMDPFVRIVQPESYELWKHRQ
Tau fluor counter: counter-screen for tau fibril formation inhibitors. tau K18 P301L Alexa594 fluorescence, heparin fibrillization. Potency, µM (doses to about 57.7 µM), without a hit: at the top dose activity change, negative = decrease. 280,000 compounds, 0.93% hits. AID 1463; note: potency is the fitted concentration of half-maximal effect; nearly all actives have a fitted effect of over 55% in size
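Human K18 P301L tau (15 uM unlabeled plus 0.24 uM Alexa 594-labeled, final) in 100 mM sodium acetate pH 7 was mixed with compound and 20 uM heparin and incubated 6 hr at 37 C.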
Sfp inh: blocks B. subtilis Sfp PPTase activity; Q9F4F7; Biochemical Sfp PPTase activity, qHTS; Potency, µM, for the others: largest response in the series, negative = inhibition, usual class: inhibitors; 310,000 compounds, 3.5% hits; AID 1490;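 note: the enzyme is Sfp with the accession as filed and its product quenches rhodamine fluorescence; potency is the fitted concentration of half-maximal effect; 0% = enzyme reaction without inhibitor and -100% = no enzyme wells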
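Compounds were incubated with enzyme (final 15 nM) for 15 min at room temperature before substrate addition started the reaction. Fluorescence at 525 nm excitation, 598 nm emission was recorded immediately and after 30 minutes.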
Tau fibril ThT: blocks human tau fibril formation measured by thioflavin T; recombinant tau K18 P301L (four-repeat tau fragment), heparin-induced fibrillization, ThT fluorescence; 270,000 compounds, 2.1% hits; P10636; Potency, µM (titrated, usually from 57.4 µM), for inactives: top-dose activity, negative = inhibition, actives largely listed as inhibitors; note: potency is the fitted concentration of half-maximal effect; nearly all actives have a fitted effect of over 55% in size
Target sequence (P10636 561-689 P618L limits assumed): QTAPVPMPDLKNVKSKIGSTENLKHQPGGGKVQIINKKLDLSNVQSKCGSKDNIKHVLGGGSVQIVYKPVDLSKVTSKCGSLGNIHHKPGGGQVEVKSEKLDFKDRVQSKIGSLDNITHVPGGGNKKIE
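In this qHTS, human K18 P301L tau is incubated with compound and heparin for 6 hr at 37 C, and Thioflavin T fluorescence then reports fibril load.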
Tau fibril FP: blocks human tau fibril formation measured by polarization; Potency, µM (highest dose often 57.7 µM), for the others: at the top dose activity, negative = inhibition, hits mostly inhibitors; P10636; 280,000 compounds, 0.39% hits; K18 P301L tau heparin fibrillization, Alexa594 FP, 6 h; note: potency is the fitted concentration of half-maximal effect; nearly all actives have a fitted effect of over 55% in size
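Human tau K18 […] P301L fragment, 15 uM unlabeled plus 0.24 uM Alexa 594-labeled tau (final), with compound and 20 uM heparin in 100 mM sodium acetate pH 7; 6 hr at 37 C, then Alexa 594 FP read.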
Coupling enz: counter-screen for Giardia aldolase inhibitors: coupling enzyme system; coupling enzyme system counterscreen, AmpLite Red fluorescence; activity change, negative = inhibition, % at 58.2 µM, hits read low; 290,000 compounds, 0.67% hits; in the data active = activity change below about -30%
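First, compound is pin-transferred into glyceraldehyde-3-phosphate coupling-enzyme reagent at 57.5 uM final and held 10 min at RT. Next, substrate, coupling system and AmpLite Red are added. After 20 min RT, fluorescence (525/598 nm) is read.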
Starred values were filed as active, the others as inactive; i = inactive; ? = inconclusive; . = no result shown; [ ] = remark or other dose. In the library only some 5.3% were active in any assay of this set; here they are far more common. Unless noted, calls come from the whole dose curve; as a rule, active = well fitted curve in the direction sought with a large enough effect; inconclusive = small, poorly fitted or top-dose-only effect, or another doubt; inactive = no such curve, though single readings can be large; an effect the other way counts as inactive or inconclusive. Unless noted, % is set by controls: 0 for no effect and ±100 for the full control effect.

SMILES	KDM4E inh	Tau fluor counter	Sfp inh	Tau fibril ThT	Tau fibril FP	Coupling enz
COc1ccc(/C=N/NC(=O)c2nc(-c3ccccc3)n(-c3ccccc3)n2)c(O)c1	18µM*	-14%	4%	?	-1%	8
Cc1[nH]n(-c2ccccc2)c(=O)c1/C=C1/C=c2ccccc2=N1	6%	-21%	22%	2.2µM*	14%	-1
CS(=O)(=O)N1CCC2(CC1)CN(Cc1ccc(C#N)cc1)C2	.	.	22%	.	.	1
CCCCn1cc(S(=O)(=O)c2ccc(Cl)cc2)c(=O)c2cc(F)c(N3CCCCC3)cc21	.	-4%	.	-12%	-13%	.
Cc1nc(N)sc1-c1csc(Nc2ccc(S(N)(=O)=O)cc2)n1	.	.	-15%	.	.	-23
CC(=O)Nc1ccc(C2=NNC(=Nc3ccc(S(=O)(=O)N4CCOCC4)cc3)SC2)cc1	?	16µM*[quencher]	14µM*	4.5µM*	?	-2
CCOc1cccc(/C=C/c2ccc3cccc(O)c3n2)c1OC	.	.	79µM*	.	.	-8
O=C1CSc2ccc(C(=O)Nc3cccc(S(=O)(=O)Nc4ccc(Br)cc4)c3)cc2N1	-13%	10µM*[quencher]	35µM*	6%	18µM*	4
CCS(=O)(=O)N1CC(=O)N(c2cc(Cl)ccc2C)C(C)(C(=O)NC2CCCCCC2)C1 (centres undefined)	.	-5%	.	3%	-4%	.
O=c1c2cc(N3CCOCC3)ccc2[nH]c(=S)n1Cc1ccccn1	?	-10%	20µM*	?	?	-41*
NC(C(=O)O)c1cccc(O)c1 (centres undefined)	.	-3%	5%	10%	-1%	.
COc1ccc(/C=C\c2onc(C)c2S(=O)(=O)N2CCC(C(=O)Nc3cccc(C)c3C)CC2)cc1	.	-8%	.	7%	?	.
CCS(=O)(=O)N1CCc2cc(C(=O)NCc3ccc(Cl)cc3)ccc21	.	1%	.	0%	-4%	.
Cn1c(=O)c(=O)n(C)c2cc(NC(=O)c3cccc(F)c3)c(Cl)cc21	.	-16%	.	?	-14%	.
COc1cc(CCNC(C)=O)c(C(=O)/C=C/c2cccc(OC)c2OC)cc1OC	-17%	0%	9%	-14%	4%	3
O=C(CN1CCN(c2ccc(O)cc2)CC1)N1CCc2ccccc21	.	.	40µM*	.	.	-7
Cc1cccc(NC(=O)CN2C(=O)N/C(=C\c3ccc(-c4cccc(C(=O)O)c4)o3)C2=O)c1	?	-12%	40µM*	.	?	-5
Cc1ccc2nc(NCc3ccccc3)c(C#N)cc2c1	?	.	79µM*	.	.	-13
CCN1C(=O)[C@@H]2[C@H]3C(=CC[C@@H]2C1=O)C1(OCCCO1)[C@H]1O[C@@H]1[C@H]3O	.	?	?	2.8µM*	?	-27
Clc1cccc(-n2ncc3c(NCCCN4CCOCC4)ncnc32)c1	.	-8%	.	-6%	-6%	.
O=C(N/N=C/c1cccc(Oc2ccc([N+](=O)[O-])cc2[N+](=O)[O-])c1)c1cncc(Br)c1	10%	8.9µM*[quencher]	?	?	4%	-25
CCOC(=O)CSc1nc(Nc2ccc3c(c2)OCO3)c2ccccc2n1	-29%	13µM*[quencher]	-1%	?	14%	-7
CCc1cccc(NC(=O)C2CCCN2S(=O)(=O)c2ccc3nc(-c4ccccc4)[nH]c3c2)c1 (centres undefined)	.	14µM*[quencher]	.	16%	32µM*	.
O=C(Cc1ccccc1)N(Cc1cccnc1)c1nc2c(F)cc(F)cc2s1	.	-24%	.	-8%	-12%	.
COc1ccc(-c2nc(N=Nc3ccc(O)cc3)n[nH]2)cc1	-8%	-20%	6%	2.8µM*	1%	-5
SMILES	KDM4E inh	Tau fluor counter	Sfp inh	Tau fibril ThT	Tau fibril FP	Coupling enz
CCOc1ccc(-c2cc(N)n(S(=O)(=O)c3ccc(OC)c(OC)c3)n2)cc1	0%	?	19%	-9%	-11%	-2
CCc1cc(=O)oc2cc(C)c(CN3CCCC3)c(O)c12	25µM*	-9%	89µM*	?	-11%	-2
O=C(NC1=NCCS1)c1cc(-c2ccc(-c3ccccc3)cc2)nc2ccccc12	?	-23%	-5%	-5%	28µM*	-2
CCCNC(=O)c1c[nH]c2ccc(S(=O)(=O)N(C)c3ccc(OCC)cc3)cc2c1=O	i	?	3%	-2%	14µM*	-7
c1ccc(C2CN3CCSC3=N2)cc1 (centres undefined)	6%	-5%	11%	-2%	3%	2
CCSc1cnn(-c2ccccc2)c(=O)c1SCC	-2%	-9%	8%	-11%	?	4
COc1ccc(C2c3cccn3CCN2S(=O)(=O)c2ccc([N+](=O)[O-])cc2)cc1 (centres undefined)	.	?	.	?	-7%	.

Assay outcomes deposited in PubChem BioAssay by National Center for Advancing Translational Sciences (NCATS).
